Screening results from PubChem.
GAA spleen mod: inhibitors or activators of human alpha-glucosidase in spleen homogenate. P10253. human spleen homogenate, 4-MU-alpha-glucoside fluorescence. Potency, µM (doses to about 79.9 µM), usual class: inhibitors. actives 0.006% (n = 240,000). AID 2112
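Enzyme source: human spleen homogenate, 1 ug/well. Buffer 50 mM citric acid/K phosphate pH 5.0, 0.01% Tween-20. 4-MU-alpha-glucoside 1 mM; 37 C x 40 min; NaOH/glycine stop; fluorescence.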
N370S GC: N370S glucocerebrosidase modulation, Gaucher chaperone candidate; P04062; actives 0.092% (n = 330,000); Potency, µM (top dose mostly 59.4 µM), usual class: inhibitors; N370S GC spleen homogenate, 4MU-glucoside fluorescence
GAA inh: alpha-glucosidase (human) inhibition; AID 1466; Potency, µM (highest dose often 76.9 µM), usual class: inhibitors; purified human GAA, 4-MU-alpha-glucoside fluorescence; actives 0.005% (n = 200,000); P10253
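Read-out is 4-methylumbelliferone fluorescence (Ex 365/Em 440 nm) after NaOH/glycine stop at pH 10. Enzyme 4 nM, substrate 400 uM, pH 5.0 citrate buffer, 20 min room temperature; AC50 from Hill-equation concentration-response.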
GAA glycogen: alters human alpha-glucosidase cleavage of glycogen; Potency, µM (highest dose often 76.4 µM), most hits filed as inhibitors; P10253; recombinant GAA, glycogen substrate, Amplex Red glucose oxidase fluorescence; actives 0.38% (n = 300,000);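 further: the screen sought inhibitors and activators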
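Recombinant enzyme (4 nM final) with compounds titrated up to 77 uM and bovine liver glycogen (30 ug) in citrate pH 5.0, 0.01% Tween-20, 37 C 40 min. Released glucose detected by Amplex Red/glucose oxidase (Ex 573/Em 610); AC50 from Hill fits.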
GLA inh pH 4.5: alpha-galactosidase A (human) inhibition, pH 4.5 | 230,000 tested, under 10 active | AID 1467 | purified enzyme, 4-MU-alpha-Gal fluorescence, pH 4.5 | activity change, negative = inhibition, % at 105 µM
GLA spleen mod: inhibitors or activators of human alpha-galactosidase in spleen homogenate; human spleen homogenate, 4MU-alpha-Gal fluorescence, 40 min; Potency, µM (highest dose often 80 µM), hits mostly inhibitors; actives 0.008% (n = 240,000); AID 2107
Target sequence (P06280 32-429 limits assumed): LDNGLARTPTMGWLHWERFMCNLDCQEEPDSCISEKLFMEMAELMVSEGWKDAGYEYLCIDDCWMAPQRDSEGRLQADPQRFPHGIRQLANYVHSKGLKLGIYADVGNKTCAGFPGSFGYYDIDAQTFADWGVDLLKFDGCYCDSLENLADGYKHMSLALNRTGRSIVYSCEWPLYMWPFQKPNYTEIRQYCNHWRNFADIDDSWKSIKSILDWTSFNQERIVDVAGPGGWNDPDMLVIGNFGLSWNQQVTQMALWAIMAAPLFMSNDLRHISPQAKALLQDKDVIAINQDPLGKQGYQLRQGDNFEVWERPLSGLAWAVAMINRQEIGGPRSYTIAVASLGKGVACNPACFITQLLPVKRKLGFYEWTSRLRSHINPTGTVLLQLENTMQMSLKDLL
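Inhibition or activation of alpha-galactosidase in human spleen homogenate is scored by 4-MU fluorescence after 40 min at 37C, pH 5.0, with 1 mM substrate. AC50s come from concentration-response fitted to the Hill equation.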
Large screens that a line does not name were inactive. Most compounds without a hit are left out; they make up all but 0.43% or so of the library. The call rests on the fitted dose curve; in most records, active means well fitted curve in the direction sought with a large enough effect; inconclusive means small, poorly fitted or top-dose-only effect, or another doubt; inactive means no such curve, though single readings can be large; an effect the other way counts as inactive or inconclusive.

O=C1NN(c2cccc(Br)c2)C(=O)/C1=C\c1ccc(O)cc1	none (no result: GAA spleen mod, GAA inh, GLA inh pH 4.5, GLA spleen mod)
O=c1[nH]c2cc([N+](=O)[O-])c([N+](=O)[O-])cc2[nH]c1=O	N370S GC 8.9µM
C/C=C/c1cc(CN2CCN(c3ccccc3)CC2)c(O)c(OC)c1	GAA glycogen inconclusive
CCOC(=O)c1ccc(N2C(=O)CC(Nc3ccc(O)cc3)C2=O)cc1 (centres undefined)	GAA glycogen 10µM (no result: GAA inh)
O=C(N/N=C/c1ccc(O)c(O)c1)c1ccc(CSc2cccc3cccnc23)cc1	GAA glycogen 14µM
CC(=O)c1ccc(C(=O)N(CCCN(C)C)c2nc3c(C)c(C)ccc3s2)cc1	none (no result: GAA spleen mod, N370S GC, GAA inh, GLA inh pH 4.5, GLA spleen mod)
CNc1ncnc2c1ncn2[C@@H]1O[C@H](COP(=O)(O)O)[C@@H](O)[C@H]1O	none (no result: GAA inh, GAA glycogen, GLA inh pH 4.5)
Cn1c(SCC(=O)c2ccc(O)c(O)c2)nnc1-c1ccccc1	GAA glycogen 1.8µM (no result: GAA spleen mod, GAA inh, GLA inh pH 4.5, GLA spleen mod)
CCCC[C@H]1CCCO[C@@](C(=O)NCc2ccc(C)o2)(C(F)(F)F)C1	none (no result: GAA inh, GAA glycogen, GLA inh pH 4.5)
CCN1CCN(c2nc(-c3cccs3)nc3ccccc23)CC1	none
N#CC1=C(SCC(=O)c2cc3ccccc3oc2=O)NC(=O)C(C#N)C12CCCC2 (centres undefined)	GAA glycogen 22.4µM
CCOc1cc(-c2nc3ccccn3c2NCC2CCCO2)ccc1O (centres undefined)	GAA glycogen 24.9µM
Cc1cc(NS(=O)(=O)c2ccccc2)c(C)c(Cl)c1O	GAA glycogen 45µM
Cn1c(N)c(C(=O)CSc2nc3ccccc3c(=O)n2CCCN2CCOCC2)c(=O)n(C)c1=O	none
CC(C)CC(=O)NC(NC(=S)Nc1sc2c(c1C#N)CCCC2)C(Cl)(Cl)Cl (centres undefined)	GAA glycogen 28µM
COC(=O)c1[nH]c2ccc(C)cc2c1NS(=O)(=O)c1ccc(F)cc1	GAA glycogen 10µM
Cc1ccc(C(=O)Nc2nc3ccccc3n3nnnc23)cc1	none
Oc1cccc(Nc2nc(-c3ccccc3Cl)nc3ccccc23)c1	N370S GC 1µM (no result: GAA spleen mod, GAA inh, GLA inh pH 4.5, GLA spleen mod)
Nc1ccc(O)cc1C(=O)OCC(=O)C12CC3CC(CC(C3)C1)C2	GAA inh inconclusive, GAA glycogen 15.7µM
CCOC(=O)/C(C#N)=C\c1cc(C)n(-c2ccccc2)c1C	none
COc1ccc(S(=O)(=O)Nc2cc(C)c(O)cc2C(C)C)cc1	GAA glycogen inconclusive
O=C(/C=C/c1ccc(O)c(O)c1)OC(Cc1ccc(O)c(O)c1)C(=O)O (centres undefined)	GAA glycogen 2µM (no result: GAA inh)
CCCSc1ncc(Cl)c(C(=O)Nc2c(C(=O)Nc3ccc(OC)cc3)oc3ccccc23)n1	none (no result: GAA spleen mod, N370S GC, GAA inh, GLA inh pH 4.5, GLA spleen mod)
COc1ccc(C2=Nc3ccccc3OC2)cc1	GAA glycogen 25.1µM, GLA inh pH 4.5 inconclusive
CC(=O)c1ccc(OC2C=CC(C#Cc3ccc(Br)cc3)OC2CO)cc1 (centres undefined)	none (no result: GAA inh, GAA glycogen, GLA inh pH 4.5)
c1csc(CNc2nc(-c3cccs3)nc3ccccc23)c1	N370S GC 18µM, GAA inh inconclusive
Cc1ccc2sc(N(CCCN(C)C)C(=O)c3ccc(S(=O)(=O)N(C)C4CCCCC4)cc3)nc2c1C	N370S GC 20µM (no result: GAA spleen mod, GAA inh, GAA glycogen, GLA inh pH 4.5, GLA spleen mod)
COc1ccc(CC(=O)NCc2nnc(SCC(=O)c3ccc(OC)cc3)n2C)cc1	none
COC(=O)C1=C(C)N(Cc2ccccc2)[C@]23O[C@](C(=O)OC)(C(=O)N2C1c1ccccc1)C(C(=O)OC)C3C(=O)OC (some centres undefined)	none (no result: GAA inh, GAA glycogen, GLA inh pH 4.5)
COc1ccccc1NC(=S)N1CCN(C(=O)C2CCCO2)CC1 (centres undefined)	none
O=S(=O)(c1ccc(NC(=S)N/N=C/c2ccc(O)c(O)c2)cc1)N1CCOCC1	GAA glycogen 25µM (no result: GAA inh)
CC(=O)Nc1c(C(=O)O)[nH]c2ccccc12	none
Cc1ccc(S(=O)(=O)NNC(=O)c2snnc2C)cc1	GAA glycogen 25µM
Cc1oc2c(O)c(O)ccc2c(=O)c1-c1cnn(-c2ccccc2)c1	GAA glycogen 5.62µM
CCOC(=O)c1c(/N=C/c2ccc(OC)cc2O)sc2c1CCN(C)C2	none (no result: GAA inh)
Cc1ccn2c(C(=O)NN=C3CCCCCCC3)c(C)nc2c1	GAA glycogen 40µM
CCOC(=O)/C(C#N)=C\c1ccc(N2CCN(C/C=C/c3ccccc3)CC2)cc1	N370S GC 16µM
CCCCCCC#CC1C=CC(OC(C)=O)C(COC(C)=O)O1 (centres undefined)	none (no result: GAA inh, GAA glycogen, GLA inh pH 4.5)
CC1(CN2CCC(n3c(=O)[nH]c4ccccc43)CC2)OCc2ccccc2-n2cccc21 (centres undefined)	none (no result: GAA inh, GAA glycogen)
CC(=O)Nc1ccc(Nc2nnc(-c3ccc(C)c(S(=O)(=O)NCCO)c3)c3ccccc23)cc1	none (no result: GAA spleen mod, GAA inh, GLA inh pH 4.5, GLA spleen mod)
